From PubChem BioAssay (Tox21)
Records with an inconclusive call do not appear. Entries that show only a call come without a potency. Values without a mark were called inactive. The source made the active and inactive calls. Calls follow the shape of the dose curve; as a rule, active = well fitted curve in the direction sought with a large enough effect in the repeat runs; inconclusive = weak or mixed curves; inactive = no such curve, though single readings can be large; an effect the other way counts as inactive or inconclusive.

Experiment: A CellTox Green Cytotoxicity Assay to monitor cytotoxicity in HEK293 cells - 40 hour (AID 1224871); also: nearly all actives have a fitted effect of over 45% in size
Conditions: CellTox Green fluorescence; series mostly up to 76.8 µM
Summary of the method: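 Dead-cell fluorescence measured kinetically: asymmetric cyanine dye, HEK293, 600 cells/well, 5 h settle, 23 nL cpd/DMSO, 37 C, reads 0–40 h every 8 h.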

SMILES	Potency	cytotoxicity increase
C#CCOC(C(=O)OCCN(C)C)(c1ccccc1)c1ccccc1	inactive	
Brc1ccccc1	inactive	
C[C@]12CC[C@H]3[C@@H](CCC4=CC(=O)CC[C@@H]43)[C@@H]1CC[C@@H]2OC(=O)CCC1CCCCC1	inactive	
Cn1sc(Cl)cc1=O	inactive	
CC(C)O.CC(C)O.OCCN(CCO)CCO.OCCN(CCO)CCO.[Ti]	inactive	
c1ccoc1	inactive	
O=C1c2ccccc2C(=O)C1C(=O)C(c1ccccc1)c1ccccc1	inactive	
NCC(CC(=O)O)c1ccc(Cl)cc1 (stereo not given)		-18.6% [at 0.29 µM]
CCOS(C)(=O)=O	inactive	
O=C(NCc1cccnc1)Nc1ccc([N+](=O)[O-])cc1	inactive	
Cc1ccccc1CCl	inactive	
ClCCCCBr	inactive	
COP(=S)(OC)Oc1cc(Cl)c(I)cc1Cl	inactive	
Nc1ccc([N+](=O)[O-])cc1[N+](=O)[O-]	inactive	
CN1C(=O)NC(=O)C(C)(C2=CCCCC2)C1=O (stereo not given)	inactive	
O=C(CBr)Nc1ccc(Cl)cc1C(=O)c1ccccc1F	inactive	
C=CC(=O)OCC(C)O (stereo not given)	inactive	
CC1C(=O)C[C@]2(C(C)C)C[C@H]12 (stereo not given in full)	inactive	

SMILES	Potency	cytotoxicity increase
C=CCC1([C@H](C)CCC)C(=O)NC(=O)NC1=O	inactive	
COc1cc(Cl)c(OC)cc1Cl	inactive	
CCCCCCCCCCOC(=O)c1ccccc1C(=O)OCCCCCCCCCC	inactive	
CCCN(CCC)c1c([N+](=O)[O-])cc(S(C)(=O)=O)cc1[N+](=O)[O-]	inactive	
CCc1ccc(C(=O)NN(C(=O)c2cc(C)cc(C)c2)C(C)(C)C)cc1	inactive	
Clc1cc(Cl)c(Cl)c(Cl)c1	inactive	
CC(C)(OO)c1ccccc1	inactive	
Nc1ccc(N=Nc2ccc(-c3ccc(N=Nc4c(S(=O)(=O)O)cc5cc(S(=O)(=O)O)c(N=Nc6ccccc6)c(O)c5c4N)cc3)cc2)c(N)c1	inactive	
N#Cc1ccc(Cl)cc1	inactive	
CC(=O)C(C)(C)C	inactive	
C[N+](C)(C)CCCl	inactive	
CN1C[C@H](CNC(=O)OCc2ccccc2)C[C@@H]2c3cccc4c3c(cn4C)C[C@H]21	inactive	
CCOP(=S)(OCC)SCSCC	inactive	
O=C(O)COc1ccc(Cl)cc1	inactive	
ClCc1cccc(Cl)c1	inactive	
COCC(C)N(C(=O)CCl)c1c(C)csc1C (stereo not given)	inactive	
COC1=CC(=O)O[C@@H](CCc2ccccc2)C1	inactive	

Experiment: qHTS RealTime-Glo MT Cell Viability Assay in HEK293 cells - 16 hour (AID 1224872); also: nearly all actives have a fitted effect of over 50% in size; also: potency is read from the fitted curve at half-maximal effect; as to activity change, negative = cytotoxicity: top concentration of the series differs between compounds
Conditions: RealTime-Glo luminescence; series mostly up to 76.8 µM
Summary of the method: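 Tox21 10K qHTS, HEK293, 600 cells/well, RealTime-Glo reagent co-dispensed with cells; 5 h preincubation, compound by pintool, 37 C, luminescence at 0–40 h.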

SMILES	Potency	activity change, negative = cytotoxicity
C#CCOC(C(=O)OCCN(C)C)(c1ccccc1)c1ccccc1	inactive	
Brc1ccccc1	inactive	
C[C@]12CC[C@H]3[C@@H](CCC4=CC(=O)CC[C@@H]43)[C@@H]1CC[C@@H]2OC(=O)CCC1CCCCC1	inactive	
Cn1sc(Cl)cc1=O	inactive	
CC(C)O.CC(C)O.OCCN(CCO)CCO.OCCN(CCO)CCO.[Ti]	inactive	
c1ccoc1	inactive	
O=C1c2ccccc2C(=O)C1C(=O)C(c1ccccc1)c1ccccc1	inactive	
NCC(CC(=O)O)c1ccc(Cl)cc1 (stereo not given)		0.531% [at 0.29 µM]
CCOS(C)(=O)=O	inactive	
O=C(NCc1cccnc1)Nc1ccc([N+](=O)[O-])cc1	49 µM (active)	
Cc1ccccc1CCl	inactive	
ClCCCCBr	inactive	
COP(=S)(OC)Oc1cc(Cl)c(I)cc1Cl	inactive	
Nc1ccc([N+](=O)[O-])cc1[N+](=O)[O-]	inactive	
CN1C(=O)NC(=O)C(C)(C2=CCCCC2)C1=O (stereo not given)	inactive	
O=C(CBr)Nc1ccc(Cl)cc1C(=O)c1ccccc1F	inactive	
C=CC(=O)OCC(C)O (stereo not given)	inactive	
CC1C(=O)C[C@]2(C(C)C)C[C@H]12 (stereo not given in full)	inactive	

SMILES	Potency	activity change, negative = cytotoxicity
C=CCC1([C@H](C)CCC)C(=O)NC(=O)NC1=O	inactive	
COc1cc(Cl)c(OC)cc1Cl	inactive	
CCCCCCCCCCOC(=O)c1ccccc1C(=O)OCCCCCCCCCC	inactive	
CCCN(CCC)c1c([N+](=O)[O-])cc(S(C)(=O)=O)cc1[N+](=O)[O-]	15.5 µM (active)	
CCc1ccc(C(=O)NN(C(=O)c2cc(C)cc(C)c2)C(C)(C)C)cc1	inactive	
Clc1cc(Cl)c(Cl)c(Cl)c1	inactive	
CC(C)(OO)c1ccccc1	inactive	
Nc1ccc(N=Nc2ccc(-c3ccc(N=Nc4c(S(=O)(=O)O)cc5cc(S(=O)(=O)O)c(N=Nc6ccccc6)c(O)c5c4N)cc3)cc2)c(N)c1	inactive	
N#Cc1ccc(Cl)cc1	inactive	
CC(=O)C(C)(C)C	inactive	
C[N+](C)(C)CCCl	inactive	
CN1C[C@H](CNC(=O)OCc2ccccc2)C[C@@H]2c3cccc4c3c(cn4C)C[C@H]21	21.3 µM (active)	
CCOP(=S)(OCC)SCSCC	inactive	
O=C(O)COc1ccc(Cl)cc1	inactive	
ClCc1cccc(Cl)c1	inactive	
COCC(C)N(C(=O)CCl)c1c(C)csc1C (stereo not given)	inactive	
COC1=CC(=O)O[C@@H](CCc2ccccc2)C1	inactive	

Experiment: qHTS RealTime-Glo MT Cell Viability Assay in HepG2 cells - 8 hour (AID 1224873); also: nearly all actives have a fitted effect of over 55% in size
Conditions: RealTime-Glo luminescence; series mostly up to 76.8 µM
Summary of the method: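 HepG2 cells (600/well) mixed with RealTime-Glo MT reagent, settled 5 h at 37 C/5% CO2 before compound addition. Nonlytic NanoLuc luminescence from viable-cell prosubstrate reduction read repeatedly during 40 h treatment at 37 C.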

SMILES	Potency	viability change, negative = cytotoxic
C#CCOC(C(=O)OCCN(C)C)(c1ccccc1)c1ccccc1	inactive	
Brc1ccccc1	inactive	
C[C@]12CC[C@H]3[C@@H](CCC4=CC(=O)CC[C@@H]43)[C@@H]1CC[C@@H]2OC(=O)CCC1CCCCC1	inactive	
Cn1sc(Cl)cc1=O	inactive	
CC(C)O.CC(C)O.OCCN(CCO)CCO.OCCN(CCO)CCO.[Ti]	inactive	
c1ccoc1	inactive	
O=C1c2ccccc2C(=O)C1C(=O)C(c1ccccc1)c1ccccc1	inactive	
NCC(CC(=O)O)c1ccc(Cl)cc1 (stereo not given)		0.906% [at 0.29 µM]
CCOS(C)(=O)=O	inactive	
O=C(NCc1cccnc1)Nc1ccc([N+](=O)[O-])cc1	inactive	
Cc1ccccc1CCl	inactive	
ClCCCCBr	inactive	
COP(=S)(OC)Oc1cc(Cl)c(I)cc1Cl	inactive	
Nc1ccc([N+](=O)[O-])cc1[N+](=O)[O-]	inactive	
CN1C(=O)NC(=O)C(C)(C2=CCCCC2)C1=O (stereo not given)	inactive	
O=C(CBr)Nc1ccc(Cl)cc1C(=O)c1ccccc1F	inactive	
C=CC(=O)OCC(C)O (stereo not given)	inactive	
CC1C(=O)C[C@]2(C(C)C)C[C@H]12 (stereo not given in full)	inactive	

SMILES	Potency	viability change, negative = cytotoxic
C=CCC1([C@H](C)CCC)C(=O)NC(=O)NC1=O	inactive	
COc1cc(Cl)c(OC)cc1Cl	inactive	
CCCCCCCCCCOC(=O)c1ccccc1C(=O)OCCCCCCCCCC	inactive	
CCCN(CCC)c1c([N+](=O)[O-])cc(S(C)(=O)=O)cc1[N+](=O)[O-]	inactive	
CCc1ccc(C(=O)NN(C(=O)c2cc(C)cc(C)c2)C(C)(C)C)cc1	inactive	
Clc1cc(Cl)c(Cl)c(Cl)c1	inactive	
CC(C)(OO)c1ccccc1	inactive	
Nc1ccc(N=Nc2ccc(-c3ccc(N=Nc4c(S(=O)(=O)O)cc5cc(S(=O)(=O)O)c(N=Nc6ccccc6)c(O)c5c4N)cc3)cc2)c(N)c1	inactive	
N#Cc1ccc(Cl)cc1	inactive	
CC(=O)C(C)(C)C	inactive	
C[N+](C)(C)CCCl	inactive	
CN1C[C@H](CNC(=O)OCc2ccccc2)C[C@@H]2c3cccc4c3c(cn4C)C[C@H]21	inactive	
CCOP(=S)(OCC)SCSCC	inactive	
O=C(O)COc1ccc(Cl)cc1	inactive	
ClCc1cccc(Cl)c1	inactive	
COCC(C)N(C(=O)CCl)c1c(C)csc1C (stereo not given)	inactive	
COC1=CC(=O)O[C@@H](CCc2ccccc2)C1	inactive	
